The list is not random: actives were taken first. Their share in the collection is about 0.98%.
E coli Lon inh: inhibits E. coli Lon protease; inhibition, % at 7.94 µM; actives 0.42% (n = 360,000); purified E. coli Lon protease, fluorescence polarization; P0A9M0; in the data active means inhibition above about 13%, passing the limit was not always enough;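 further: 0% = enzyme with probe and DMSO and 100% = no enzyme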
Target sequence (P0A9M0 whole entry, looked up): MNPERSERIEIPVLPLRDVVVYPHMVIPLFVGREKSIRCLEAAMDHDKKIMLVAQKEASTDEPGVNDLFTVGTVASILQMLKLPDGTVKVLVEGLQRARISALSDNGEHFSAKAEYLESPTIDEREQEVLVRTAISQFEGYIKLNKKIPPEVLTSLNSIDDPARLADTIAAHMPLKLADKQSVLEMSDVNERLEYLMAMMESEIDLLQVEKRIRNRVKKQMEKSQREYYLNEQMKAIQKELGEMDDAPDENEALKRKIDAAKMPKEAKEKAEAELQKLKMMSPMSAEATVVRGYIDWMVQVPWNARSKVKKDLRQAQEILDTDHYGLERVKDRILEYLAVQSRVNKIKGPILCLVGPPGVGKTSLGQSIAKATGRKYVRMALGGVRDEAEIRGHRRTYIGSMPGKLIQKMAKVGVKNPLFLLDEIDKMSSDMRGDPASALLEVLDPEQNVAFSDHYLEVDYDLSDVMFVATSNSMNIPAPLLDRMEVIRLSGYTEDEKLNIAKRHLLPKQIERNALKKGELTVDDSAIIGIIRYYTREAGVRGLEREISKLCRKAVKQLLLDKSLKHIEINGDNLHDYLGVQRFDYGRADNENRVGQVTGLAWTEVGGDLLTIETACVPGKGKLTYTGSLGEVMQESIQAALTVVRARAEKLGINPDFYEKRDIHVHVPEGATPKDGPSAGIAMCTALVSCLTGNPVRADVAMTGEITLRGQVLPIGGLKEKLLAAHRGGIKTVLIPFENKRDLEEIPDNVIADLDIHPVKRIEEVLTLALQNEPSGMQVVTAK
EBV gp42 block: inhibitors of Epstein-Barr virus glycoprotein 42; Fluorescence polarization binding assay, mP read-out; inhibition, % (tested at 21.74 µM); actives 0.42% (n = 220,000); AID 1085; in the data active means inhibition above about 50%
C-LANA FP: blocks KSHV LANA C-terminal domain binding to DNA | inhibition, % at 9 µM | MBP-C-LANA/FAM-LBS DNA binding, fluorescence polarization | actives 0.078% (n = 340,000);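 active means highest replicate inhibition at or above 60% at 9 µM, even if other replicates fall short; inactive means all replicates below 60% inhibition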;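 further: 0% = neutral control wells and 100% = 4 µM acridine orange control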
Keap1-Nrf2 PPI: Keap1-Nrf2 (human) interaction inhibition; Q14145; Keap1 Kelch-Nrf2 peptide fluorescence polarization, 1536-well; inhibition, % at 9.4 µM; actives 0.15% (n = 340,000); AID 504523; in the data active means inhibition above about 12%;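 further: human Keap1 Kelch domain with fluorescein labeled Nrf2 9mer peptide probe; 0% = neutral control wells and 100% = peptide positive control; higher means more block of Keap1 binding to Nrf2 peptide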
RTF Ca sens inh: cardiac RTF calcium desensitization | IANBD-labeled cardiac RTF, Ca2+ fluorescence | inhibition, % at 7.15 µM | P19429+P45379 | AID 493244 | actives 0.12% (n = 340,000);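 active means inhibition above the mean inhibition of all tested compounds plus 3 SD, cut at about 17% in these data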;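 further: assay run at fixed EC70 calcium of 1.6 mM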
cardiac RTF act: cardiac RTF calcium sensitization | actives 0.24% (n = 340,000) | AID 493008 | P19429+P45379 | activation, % at 7.2 µM | IANBD-labeled TnC RTF fluorescence at EC20 calcium; 0% EC20 calcium, 100% full calcium;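 active means activation above the mean over all tested compounds plus 3 SD, cut at about 30% in these data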;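 further: rise in fluorescence read as greater calcium sensitivity of cardiac thin filaments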
eLon confirm: confirmation of E. coli Lon protease inhibitors. shares compounds with E coli Lon inh. purified E. coli Lon, fluorescence polarization. inhibition, % at 7.94 µM. actives 31% (n = 1,400); in the data active means inhibition above about 16%;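 further: 0% = enzyme with probe and DMSO and 100% = no enzyme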
Starred values were filed as active, the others as inactive; . = not tested or not shown.

SMILES	E coli Lon inh	EBV gp42 block	C-LANA FP	Keap1-Nrf2 PPI	RTF Ca sens inh	cardiac RTF act	eLon confirm
CCOc1ccc(NC(=O)CSC2=NCCN2)cc1	45*	-2	2	-2	3	5	4
CCN(c1c(C)n(C)n(-c2ccccc2)c1=O)S(C)(=O)=O	69*	-20	0	1	-18	0	-22
COC(=O)c1ccc(OCC(=O)NC2CCCCCC2)cc1	-16	.	1	3	-10	-2	.
COc1ccc(Cl)cc1S(=O)(=O)n1ccnc1C(C)C	17*	-1	0	-3	-2	-4	2
COc1ccc(C(=O)Oc2ccc3ccc(=O)oc3c2)cc1OC	3	.	-1	1	6	-2	.
CC(C)(CN1CCc2ccccc2C1)NS(=O)(=O)c1ccc(Cl)cc1	17*	0	1	0	-19	18	13
CC1CC(C)CN(C(=O)COC(=O)/C=C/c2cccc([N+](=O)[O-])c2)C1 (configuration not stated)	5	.	1	0	-3	-7	.
COc1ccccc1NC(=O)COc1coc(CN2CCN(c3ccccc3)CC2)cc1=O	10	.	-1	2	-10	-6	.
CCCC(c1nnnn1CCOC)N1CCN(C(=O)c2ccco2)CC1 (configuration not stated)	29*	-15	-1	1	-3	2	-7
CCOc1ccc(CNC(=O)CN2C(=O)CSc3ccc(S(=O)(=O)N4CCOCC4)cc32)cc1OC	64*	.	1	4	-9	3	0
Cc1cccc(NC(=O)COC(=O)c2cccc3c2C(=O)c2ccccc2C3=O)c1C	5	2	-2	-4	-14	-6	.
O=C1C=C(NNC(=O)c2cccnc2)CC(c2ccco2)C1 (configuration not stated)	46*	5	20	11	-12	-1	-28
OC(c1ccco1)c1nc(-c2ccc(F)c(Cl)c2)cs1 (configuration not stated)	2	.	.	.	.	.	.
Cc1c2ccccc2nc2c(F)c(NC(C)C)c(F)c(F)c12	107*	168*	8	-1	-31	17	194*
O=c1c(-c2ccc(Cl)cc2)c[nH]n1-c1ccccc1	18*	.	0	-2	-5	-2	0
CCOC(=O)c1c(C)oc2c1c(C=NCCC(=O)O)c(O)c1ccccc12	15*	-16	-1	-5	-4	0	30*
CCCCCCCCCCCn1nnnc1N	3	.	1	0	0	-3	.
Cc1ccc(-c2csc3nc(C)n(-n4cccc4)c(=O)c23)o1	21*	0	-2	-1	2	3	-1
CN1OC[C@@H]2CN(C(=S)NCCc3ccccc3)[C@H](c3ccc(N4CCCCC4)cc3)C[C@@H]21	-2	.	.	.	.	.	.
COCC(=O)Nc1ccc(S(=O)(=O)Nc2onc(C)c2C)cc1	62*	.	.	.	.	.	-7
Cc1ccc(S(=O)(=O)NC2CCSC2=O)cc1C (configuration not stated)	-9	.	1	-3	-5	2	.
CN(C)c1ccc2nc3c(=O)[nH]c(=O)nc-3n(CC(O)C(O)C(O)CO)c2c1 (configuration not stated)	165*	.	24	-90	-174	125*	82*
O=C(COC(=O)c1cc(S(=O)(=O)N2CCCCC2)ccc1N1CCOCC1)c1ccccc1Cl	6	.	.	.	.	.	.
O=C(O)CN1C(=O)c2ccc(C(=O)c3ccccc3)cc2C1=O	27*	.	-2	-5	-7	-2	-3
CCN(CC)C(=O)c1sc2nc(-c3cccs3)cc(-c3cccs3)c2c1N	-2	47	0	-1	-7	1	.
SMILES	E coli Lon inh	EBV gp42 block	C-LANA FP	Keap1-Nrf2 PPI	RTF Ca sens inh	cardiac RTF act	eLon confirm
CCO[C@H]1OC(C(=O)N2CCN(Cc3ccccc3)CC2)=C[C@@H](C)[C@@H]1CCCO	28*	-10	5	-5	0	1	5
O=C(CNC(=O)c1ccc(-c2ccccc2)cc1)Nc1ccc(S(=O)(=O)Nc2ncccn2)cc1	30*	-7	-1	-3	0	2	43*
Cc1ccccc1Cn1c(C)c(C(=O)NCC(C)C)sc1=O	9	.	.	.	.	.	.
O=C1OCCC1=COCCCCCOC=C1CCOC1=O	-4	.	.	.	.	.	.
CCN1CCN(Cc2c(O)ccc3c(=O)c(-c4ccccc4OC)coc23)CC1	0	-15	-1	6	-2	3	.
Cc1cc(NC(=O)c2coc(=O)c(Br)c2)ccc1C(C)C	24*	-4	1	-3	.	.	19*
CCOC(=O)C1=C(C)N(C[C@@H]2CC[C@@H](Cc3ccc(-c4ccccc4)cc3)O2)C(=O)NC1C1CC1 (some centres not stated)	-8	.	1	1	-6	3	.
COc1ccc(C(C)=O)cc1CC(=O)Nc1cccc(S(=O)(=O)N2CCOCC2)c1	-16	.	-1	-3	-2	0	.
COc1cccc(C(=O)Oc2ccc3ccc(=O)oc3c2)c1	23*	.	1	-3	-8	-12	47*
COC(=O)c1cc2c(C)c(C)c3ccccn3c-2c1C(=O)OC	22*	50*	12	1	-22	23	60*
C1=C[C@@H]2CCN(Cc3ccccc3)Cc3cccc(c32)C1	34*	.	0	-5	-8	11	8
C(=C\c1ccc2ccccc2n1)/c1ccccc1	-10	-4	-2	0	2	-9	.
CN1CCN(C(=O)c2ccc3c(c2)N(Cc2ccccc2F)C(=O)c2ccccc2S3=O)CC1 (configuration not stated)	16*	.	1	-6	1	4	6
CCCN1C(=O)S/C(=C\c2ccc(N3CCOCC3)cc2C)C1=O	.	-36	.	.	.	.	.
CC1(C)CC(=O)C(C=Nc2cccnc2/N=C/C2=C(O)CC(C)(C)CC2=O)=C(O)C1	52*	6	1	-6	-22	-4	-3
CCc1nc(SCc2ccccc2C#N)n[nH]1	0	.	-1	-3	2	0	.
COc1ccc(S(=O)(=O)NCc2ccc3c(c2)cc(C)n3C)cc1	15*	7	1	0	-6	6	10
O=C(OCc1ccc(O)cc1)c1c(-c2ccsc2)oc2ccc(N3CCOCC3)cc12	6	.	-1	-4	-5	12	.
CCOC(=O)[C@]12CCC=C1N(Cc1ccco1)C(=O)[C@H](CC(=O)NCc1cccs1)C2	-9	.	.	.	.	.	.

Compound activity (PubChem)
